Screening data: PubChem BioAssay, The Scripps Research Institute Molecular Screening Center
DAX1 inh-1: inhibitors of DAX1 repression of SF-1 activated StAR promoter | HEK293T StAR-luciferase reporter, SF-1/DAX-1 repression relief | AID 652010 | actives 1.1% (n = 370,000) | inhibition, % at 6.8 µM;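 active = inhibition above the mean over all tested compounds plus 3 SD, cut at about 3.6% in these data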;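 also: 0% = DAX-1 cells with DMSO and 100% = cells lacking DAX-1 with DMSO; higher inhibition means more luminescence from relief of DAX-1 repression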
SMARCA2 act: SMARCA2 function activation, primary screen. MG213 cells, MMTV-luciferase reporter, dexamethasone, overnight. activation, % at 9.1 µM. actives 1% (n = 370,000); in the data active = activation above about 7.8%;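 also: 0% = vehicle wells and 100% = reference activator wells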
ssDAF12 agonist: activates DAF-12 receptor from parasite S. stercoralis; activation, % at 6.8 µM; HEK293 ssDAF-12/GRIP1 lit1-tk-luc reporter, luminescence; % of 3 µM dafachronic acid response; actives 1% (n = 370,000);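 active = activation above the mean over all tested compounds plus 3 SD, cut at about 0.9% in these data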;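 also: 0% = DMSO-only wells and 100% = 3 µM delta7-dafachronic acid wells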
DAX1 inh-2: inhibitors of human orphan nuclear receptor DAX1 (NR0B1); actives 0.99% (n = 340,000); HEK293 Gal4-DAX1 luciferase reporter, luminescence; P51843; inhibition, % at 6.75 µM;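 active = inhibition above the mean over all tested compounds plus 3 SD, cut at about 4.2% in these data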;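 also: 0% = DAX1-transfected cells with DMSO and 100% = empty-vector control cells with DMSO; inhibition shows as a rise in luminescence from relieved DAX1 repression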
Target sequence (P51843 207-470 limits assumed): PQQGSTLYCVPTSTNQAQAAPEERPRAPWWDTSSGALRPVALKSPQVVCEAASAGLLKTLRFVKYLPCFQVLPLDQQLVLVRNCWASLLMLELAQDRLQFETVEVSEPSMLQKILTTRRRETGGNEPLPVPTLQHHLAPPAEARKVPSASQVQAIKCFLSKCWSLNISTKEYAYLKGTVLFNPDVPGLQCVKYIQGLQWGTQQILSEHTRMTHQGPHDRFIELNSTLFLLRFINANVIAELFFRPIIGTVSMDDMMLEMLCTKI
hcDAF-12 act: activates DAF-12 receptor from parasite H. contortus; AID 652067; HEK293 hcDAF-12 lit1-tk-luc reporter, luminescence; 0% DMSO, 100% Δ7-dafachronic acid; actives 1.4% (n = 370,000); activation, % at 6.8 µM;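 active = activation above the mean of all tested compounds plus 3 SD, cut at about 5.5% in these data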;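 also: 100% = response to 3 µM Δ7-dafachronic acid high control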
hgDAF-12 ag: activates the H. glycines DAF-12 receptor ligand-binding domain; actives 1.8% (n = 370,000); HEK293 GAL4-hgDAF12 UAS-luciferase reporter, agonist luminescence; normalized to butyrate control; activation, % at 6.8 µM;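 active = activation above a cutoff set at the mean of all screened compounds plus 3 SD, cut at about 10% in these data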;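 also: 0% = DMSO wells and 100% = sodium butyrate wells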
hgDAF12 conf: confirmation of H. glycines DAF-12 agonists; shares compounds with hgDAF-12 ag; HEK293 GAL4-hgDAF12 luciferase reporter, agonist mode; percent of butyrate response; activation, % at 6.8 µM; actives 80% (n = 3,300); AID 743050;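 active = mean activation over triplicate wells above the hit cutoff derived from the earlier primary screen, cut at about 11% in these data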;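 also: 0% = DMSO low control and 100% = 2 mM sodium butyrate high control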
LXRb DAF12 ctr: counter-screen for DAF-12 agonists: agonists of human LXR-beta. AID 743051. shares compounds with hgDAF-12 ag. HEK293 Gal4-LXR luciferase reporter, 24 h. 3,300 tested, under 10 active. activation, % at 6.8 µM;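 active = mean activation of the triplicate above a set limit carried over from the primary screen, none filed active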
Target sequence (P55055 whole entry, looked up, the tested form may be a part): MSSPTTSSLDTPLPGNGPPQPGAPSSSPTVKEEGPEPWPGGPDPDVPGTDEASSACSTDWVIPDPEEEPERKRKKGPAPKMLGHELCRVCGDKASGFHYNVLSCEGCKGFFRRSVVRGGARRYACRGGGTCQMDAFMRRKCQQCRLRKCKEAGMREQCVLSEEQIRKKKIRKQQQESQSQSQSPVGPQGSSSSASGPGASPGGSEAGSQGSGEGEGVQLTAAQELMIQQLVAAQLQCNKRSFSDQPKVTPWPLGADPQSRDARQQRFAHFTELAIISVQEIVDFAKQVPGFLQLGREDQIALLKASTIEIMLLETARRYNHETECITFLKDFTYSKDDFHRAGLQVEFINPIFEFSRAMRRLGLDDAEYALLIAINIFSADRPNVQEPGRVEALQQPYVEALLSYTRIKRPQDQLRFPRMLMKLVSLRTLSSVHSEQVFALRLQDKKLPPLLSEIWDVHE
* = called active by the depositor. Sampled rows, rich in hits. Any-hit rate of the full collection: about 4.8%.

How did CSc1nc2ccc(NC(=O)c3ccco3)cc2s1 do in these assays?
DAX1 inh-1: 2; SMARCA2 act: 4; ssDAF12 agonist: -1; DAX1 inh-2: 2; hcDAF-12 act: 4; hgDAF-12 ag: 18*; hgDAF12 conf: 11*; LXRb DAF12 ctr: 1

What do the screens show for `Nc1nnc(CC(=O)N/N=C/c2ccc(-c3cccc(C(=O)O)c3)o2)s1`?
DAX1 inh-1: 2; SMARCA2 act: 2; ssDAF12 agonist: -1; DAX1 inh-2: -1; hcDAF-12 act: -1; hgDAF-12 ag: 14*; hgDAF12 conf: 3; LXRb DAF12 ctr: 0

What do the screens show for `COc1ccc(/C(C)=N\NC(=O)c2ccco2)cc1`?
DAX1 inh-1: 4; SMARCA2 act: -4; ssDAF12 agonist: -1; hcDAF-12 act: 3; hgDAF-12 ag: 24*; hgDAF12 conf: 10; LXRb DAF12 ctr: 0

Results for CC(=O)N1Cc2[nH]c3ccccc3c2CC1C(=O)O (stereo not given) ?
DAX1 inh-1: 0; SMARCA2 act: -2; ssDAF12 agonist: 0; DAX1 inh-2: 0; hcDAF-12 act: 0; hgDAF-12 ag: 0

What do the screens show for `COc1ccc(CCNC(=O)CN(c2ccc(OC)c(OC)c2)S(C)(=O)=O)cc1`?
DAX1 inh-1: 1; SMARCA2 act: -2; ssDAF12 agonist: -1; DAX1 inh-2: 1; hcDAF-12 act: -2; hgDAF-12 ag: -3

How did CCCSc1nn2c(=O)c3ccccc3nc2s1 do in these assays?
DAX1 inh-1: 3; SMARCA2 act: 4; ssDAF12 agonist: -1; DAX1 inh-2: 0; hcDAF-12 act: 4; hgDAF-12 ag: 15*; hgDAF12 conf: 16*; LXRb DAF12 ctr: 1

Results for O=c1[nH]c2nc(Br)[nH]c(=O)c2[nH]1 ?
DAX1 inh-1: 0; SMARCA2 act: -3; ssDAF12 agonist: -1; DAX1 inh-2: 1; hcDAF-12 act: -2; hgDAF-12 ag: -3

How did CCCCn1c(N)c(N(CC(C)C)C(=O)C2CCN(C(=O)c3ccc(Cl)cc3)CC2)c(=O)[nH]c1=O do in these assays?
DAX1 inh-1: 2; SMARCA2 act: -3; ssDAF12 agonist: 0; DAX1 inh-2: 1; hcDAF-12 act: 0; hgDAF-12 ag: -3

Results for O=C1C(C=NCc2ccncc2)=C(O)c2ccccc21 ?
DAX1 inh-1: 3; SMARCA2 act: 2; ssDAF12 agonist: -1; DAX1 inh-2: 1; hcDAF-12 act: 2; hgDAF-12 ag: 5

Results for Cc1c(C)c2c(OCC(=O)NCc3cccnc3)cc3c(c2oc1=O)CCC(C)(C)O3 ?
DAX1 inh-1: 0; SMARCA2 act: 2; ssDAF12 agonist: -1; DAX1 inh-2: -1; hcDAF-12 act: 0; hgDAF-12 ag: 2

Results for COc1ccc(C(=O)NCC(=O)N/N=C/C(C)=C/c2ccccc2)cc1OC ?
DAX1 inh-1: 1; SMARCA2 act: 0; ssDAF12 agonist: -1; DAX1 inh-2: -1; hcDAF-12 act: -1; hgDAF-12 ag: 1

How did C/C(=N/NC(=O)c1ccc(Br)o1)c1ccncc1 do in these assays?
DAX1 inh-1: 2; SMARCA2 act: 3; ssDAF12 agonist: 1; DAX1 inh-2: 5.7*; hcDAF-12 act: 2; hgDAF-12 ag: 18*; hgDAF12 conf: 0; LXRb DAF12 ctr: 0

What do the screens show for `CC(=O)Oc1ccc2occ(C(=O)c3cccs3)c2c1`?
DAX1 inh-1: 3; SMARCA2 act: 2; ssDAF12 agonist: -1; DAX1 inh-2: 0; hcDAF-12 act: 4; hgDAF-12 ag: 14*; hgDAF12 conf: 11*; LXRb DAF12 ctr: 0

What do the screens show for `Cc1ccc(-c2c3c(nc4sc(C(N)=O)c(N)c24)CCC3)cc1`?
DAX1 inh-1: -1; SMARCA2 act: 0; ssDAF12 agonist: -1; DAX1 inh-2: 1; hcDAF-12 act: -1; hgDAF-12 ag: 3

What do the screens show for `CCn1ncc(C(=O)Nc2cccc(Cl)c2)c1C`?
DAX1 inh-1: 3; SMARCA2 act: 2; ssDAF12 agonist: 0.9*; DAX1 inh-2: 3; hcDAF-12 act: 5; hgDAF-12 ag: 18*; hgDAF12 conf: 12*; LXRb DAF12 ctr: 0

How did CC(=O)N1N=C(c2ccccc2)CC1c1ccccc1 (stereo not given) do in these assays?
DAX1 inh-1: 0; SMARCA2 act: -2; ssDAF12 agonist: -1; DAX1 inh-2: 0; hcDAF-12 act: 1; hgDAF-12 ag: -1

What do the screens show for `O=C(O)c1ccc(COc2ccccc2/C=C2/NC(=O)N(c3cccc(Cl)c3)C2=O)cc1`?
DAX1 inh-1: 0; SMARCA2 act: -1; ssDAF12 agonist: 0; DAX1 inh-2: 0; hcDAF-12 act: -3; hgDAF-12 ag: -1

What do the screens show for `O=C(Cc1ccccc1F)Nc1ccc(SC(F)F)cc1`?
DAX1 inh-1: 3; SMARCA2 act: 4; ssDAF12 agonist: 0; DAX1 inh-2: 3; hcDAF-12 act: 5; hgDAF-12 ag: 17*; hgDAF12 conf: 14*; LXRb DAF12 ctr: 0

Results for Cc1ccc(NC(=O)c2cncc(Br)c2)c(O)c1 ?
DAX1 inh-1: 3; SMARCA2 act: 7; ssDAF12 agonist: 0; DAX1 inh-2: 2; hcDAF-12 act: 6.2*; hgDAF-12 ag: 16*; hgDAF12 conf: 17*; LXRb DAF12 ctr: 0

What do the screens show for `O=C(Nc1cccc([N+](=O)[O-])c1)c1[nH]ncc1Cl`?
DAX1 inh-1: 1; SMARCA2 act: 4; ssDAF12 agonist: -1; DAX1 inh-2: 0; hcDAF-12 act: 4; hgDAF-12 ag: 14*; hgDAF12 conf: 9; LXRb DAF12 ctr: 1

How did C/C(=N\NC(=O)c1ccc(O)cc1)c1ccc2c(c1)Nc1ccccc1S2 do in these assays?
DAX1 inh-1: 0; SMARCA2 act: -4; ssDAF12 agonist: -1; DAX1 inh-2: -2; hcDAF-12 act: -3; hgDAF-12 ag: 8

What do the screens show for `CN1CCN(c2ccc(NC(=O)c3cccs3)cc2)CC1`?
DAX1 inh-1: 4.3*; SMARCA2 act: 4; ssDAF12 agonist: 0; DAX1 inh-2: 5.7*; hcDAF-12 act: 4; hgDAF-12 ag: 15*; hgDAF12 conf: 12*; LXRb DAF12 ctr: 1

How did Cc1cc2nc(C(C)(C)C)c(Cc3cccc(Cl)c3)n2c(C)c1Br do in these assays?
DAX1 inh-1: 0; SMARCA2 act: -1; ssDAF12 agonist: -1; hcDAF-12 act: 3; hgDAF-12 ag: 2

Results for COc1ccccc1NC(=O)COC(=O)CCc1ccc(S(=O)(=O)N2CCOCC2)cc1 ?
DAX1 inh-1: 1; SMARCA2 act: -2; ssDAF12 agonist: -1; DAX1 inh-2: 0; hcDAF-12 act: 1; hgDAF-12 ag: 1
